# ALR H2O2 inh: inhibitors of human ALR sulfhydryl oxidase, primary screen, biochemical, H2O2 detection, HRP-luminol luminescence, single point | FAD-linked sulfhydryl oxidase ALR (Homo sapiens), P55789 | purified ALR, DTT oxidation | inhibition, % (no concentration beside the values) | 3.8% of 290,000 active | AID 485317, 2010;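 active = mean replicate inhibition above about 79%, with every replicate also reaching it, limit read from the data; inconclusive = only one of the two criteria met; inactive = mean below limit and not every replicate reaching it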
# PABP FP inh: PABP poly(A) RNA binding inhibitors, primary screen, biochemical, fluorescence polarization, uHTS | Polyadenylate-binding protein 1 (Homo sapiens), P11940 | inhibition, % at 35 µM | 1% of 290,000 active;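 also: calls also rest on retests at 20 µM and on dose response follow-up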
# eIF4H FP inh: human eIF4H binding inhibitors, primary screen, translation initiation inhibitor project, biochemical, uHTS, fluorescence polarization. Eukaryotic translation initiation factor 4H (Homo sapiens), Q15056. eIF4H fluorescence polarization binding assay. inhibition, % at 35 µM. 0.94% of 290,000 active. AID 2012, 2009;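 also: calls also rest on retests at 20 µM and on dose response follow-up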
# MLLE-PAM2 inh: inhibitors of PABP1 MLLE–PAM2 peptide binding, primary screen, biochemical, fluorescence polarization, FITC-PAM2, GST-MLLE; Polyadenylate-binding protein 1 (Homo sapiens), P11940; inhibition, % at 20 µM; 0.36% of 360,000 active; in the data active = inhibition above about 35%, passing the limit was not always enough;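 also: plate controls were DMSO wells with GST-MLLE for no effect and wells lacking GST-MLLE protein for full effect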
# Efflux pump inh: inhibitors of Candida efflux pumps in yeast, primary screen, S. cerevisiae, Nile Red, multiplex | S. cerevisiae Candida pump triplex | inhibition, % at 10 µM | 0.44% of 330,000 active | AID 485275, 2010;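 active = plate passing quality check with inhibition over a set limit, or well fluorescence over plate mean plus 4 SD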;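 also: Nile Red retained in pooled yeast measured as flow cytometry median fluorescence; 0% = buffer negative control and 100% = Enniatin B positive control; higher means more Nile Red kept so more efflux inhibition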
# UBC9 SUMO inh: inhibitors of in vitro SUMOylation cascade, primary screen, biochemical, HTRF, uHTS; inhibition, % at 35 µM; SUMO-conjugating enzyme UBC9 (Homo sapiens), P63279; HTRF SUMOylation assay, SAE1/SAE2 + UBC9; AID 2006, 2009; 0.36% of 290,000 active; in the data active = inhibition above about 50%, passing the limit was not always enough; inconclusive = no clear call, values can overlap the other calls
# Target sequence (P63279 whole entry, looked up): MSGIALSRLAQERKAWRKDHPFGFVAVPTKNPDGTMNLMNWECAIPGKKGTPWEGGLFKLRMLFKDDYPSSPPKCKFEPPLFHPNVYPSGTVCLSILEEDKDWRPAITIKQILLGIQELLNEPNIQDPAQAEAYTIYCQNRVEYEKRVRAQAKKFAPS
# Starred values were filed as active, the others as inactive; ? = inconclusive; . = no result given. Most compounds without a hit are left out; they make up all but 4.7% or so of the library. Unless noted, no rule for the calls is given here.
SMILES,ALR H2O2 inh,PABP FP inh,eIF4H FP inh,MLLE-PAM2 inh,Efflux pump inh,UBC9 SUMO inh
CCOc1ccc(NC(=O)CSc2nc(=O)n(Cc3ccccn3)c3c2CCC3)cc1,?,.,.,22,0,.
Cc1c(CCC(=O)N[C@@H](C)C(=O)O)c(=O)oc2c(C)c3oc4c(c3cc12)CCCC4,97*,21,-1,14,0,18
Cc1ccc(S(=O)(=O)NC(=O)Nc2ccc(N(C)C)cc2)cc1,86*,7,0,-4,0,-233
CC(=O)N1CCN=C1SCc1ccccc1,3,-6,-14,-5,0,9
Nc1nc(OCC2CCCCC2)c2[nH]cnc2n1,97*,0,10,-7,0,-2
COC(=O)c1ccc(-n2c(CCC(=O)O)ccc2-c2ccccc2)cc1,13,0,-8,2,0,-3
C[C@H]1COC(=O)[C@@H](CC(=O)OC(C)(C)C)C/C=C\C[C@@H](CC(=O)N(CCO)Cc2ccccc2)C(=O)N1,1,.,.,4,0,.
CCN(CC)C1CCCCC1NS(=O)(=O)c1ccc(Cl)cc1 (stereo not given),-11,4,4,-2,0,0
Cc1ccc(NC2CCCN(C(=O)c3cnc4ccccn4c3=O)C2)cc1C (stereo not given),.,3,-8,1,0,-1
COc1ccc(C(=O)COC(=O)c2ccc(OC)c(OC)c2)cc1OC,28,-1,-8,-7,0,8
Cc1ccc(Cl)cc1NC(=O)CSc1sc2c(O)cc(=O)[nH]c2c1C#N,92*,21,17,-34,0,24
Cc1ccc(C2=NN=C(NC(=O)CSc3nncn3C)SC2)cc1,99*,-4,0,24,0,-10
O=[n+]1cc(-c2cc3ccccc3o2)n([O-])c2c1CCCC2,98*,5,-6,10,0,0
COc1ccc(OC)c(N)c1,12,79,40,9,0,5
COc1cccc(Nc2ncccc2C(=O)NCc2ccccc2)c1,.,102*,85*,-3,.,-12
CC(C)COC(=O)N(C)C[C@@H]1OCc2cnnn2CCCC(=O)N([C@@H](C)CO)C[C@H]1C,.,.,.,12,.,.
CCN(Cc1ccccc1)c1ccc(/C=N/N=C(N)N)cc1,99*,4,5,-50,0,-5
COC(=O)[C@]1(Cc2ccccc2)N[C@H](CN(C)S(=O)(=O)c2ccc(C(C)(C)C)cc2)[C@@H]2C(=O)N(Cc3ccccc3)C(=O)[C@@H]21,.,.,.,-12,0,.
Cc1ccc2c(c1)c1c(n2CC(O)CN2CCOCC2)CCCC1 (stereo not given),9,4,-2,.,0,21
Oc1ccc(/C=N/Nc2ccc(Cl)nn2)c(O)c1O,.,55*,80*,40,-2,44
O=C(CSc1nc2ccccc2s1)c1cc2ccccc2o1,13,103*,60*,-10,0,-13
CN1CCN(C(=O)c2ccc3c(c2)N(Cc2ccccc2)CCS3)CC1,98*,-9,-8,16,0,34
O=C(O)c1ccccc1NC1CCCCC1NS(=O)(=O)c1ccccc1 (stereo not given),.,13,2,-4,.,-16
O=C(NC1CC1)c1cc(=S)[nH]c2ccccc12,74,.,.,27,0,.
O=c1cc(CN2CCc3ccccc32)c2ccc(O)cc2o1,99*,-6,5,-2,0,33
Cc1nc(-c2ccccc2)sc1-c1ccnn1C,6,5,4,3,0,31
CC(C)(C)S(=O)(=O)N1Cc2cc(CO)cc(CCO)c2[C@@H]1CCO,.,.,.,4,.,.
CC(=O)Nc1cccc(-c2csc(N)n2)c1,98*,-14,-2,4,0,10
COc1ccc(OC)c(NC(=O)CSc2nn3c(=O)c(C)nnc3s2)c1,86*,-3,3,16,0,-5
CCOC(=O)C1CCN(C(=O)c2cc3cc(C)ccc3[nH]2)CC1,-5,-5,-7,13,0,13

# Assay outcomes from PubChem BioAssay.
